# Several values for one entry are separate records, joined by “and”; a condition that tells them apart may be missing. Identical values can stand only once. Inconclusive results are not listed. Activity calls are given as the source filed them.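 Rule for the calls, unless noted: active = compounds whose cell count with miR-34 switched on is under 0.7 times the count with it off; inactive = the rest.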 Where a SMILES comes first, the peptide text is derived from it. [ ]: non-standard residue; d: D form. The star is where a group is joined. Sta = CC(C)C[C@H](N)[C@@H](O)CC(=O)O; Isovaleryl = CC(C)CC(=O)*
# What was measured:
# [1] = Wnt pathway potentiators raising nuclear beta-catenin – imaging, WNT3A-conditioned medium, mouse C2C12, NPC library, primary screen (AID 1117326; in the data active = nuclear beta-catenin stimulation mostly above about 4.2%, no sharp cut-off; inactive = mostly below about 10%; note: reference of the scale not given here); conditions: stronger effect = higher value
# [2] = stimulators of insulin release from INS-1E, primary screen, cell-based, 5 mM glucose, NPC library (AID 1117329;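 active = compound raises insulin release from rat beta cells at 5 mM glucose, no numeric limit stated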; note: reference of the scale not given here); conditions: rat INS-1E insulin secretion, at 10 µM, stronger effect = higher value
# [3] = growth inhibition of GSK3B-pretreated HCT116 cells – cell-based, CellTiter-Glo, 0.2 to 20 µM (AID 1117336;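 active = compounds lowering colon cancer cell viability after pretreatment blocking the GSK3B kinase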); conditions: HCT116 viability after GSK3B inhibitor, at 20 µM, stronger effect = higher value
# [4] = inhibition of endothelial tube formation, primary screen, imaging, VEGF stimulated, CD31 staining, tube area, NPC library (AID 1117340;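 active = compound that reduces growth-factor-driven endothelial tube area in a mixed cell culture, no cutoff stated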); conditions: VEGF-stimulated ADSC/ECFC co-culture, at 10 µM, stronger effect = higher value
# [5] = GLP1 release stimulators, primary, NCI-H716, NPC library (AID 1117341;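 active = compound raises GLP1 secretion from the human gut endocrine cells, with no numeric limit stated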; note: reference of the scale not given here); conditions: NCI-H716 cells, at 10 µM, stronger effect = higher value
# [6] = HCT116 colon cancer cell growth inhibition, primary screen, CellTiter-Glo luminescence, NPC library (AID 1117342;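 active = compounds that lower survival of HCT116 colon cancer cells in the luminescence readout, no numeric limit stated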); conditions: at 20 µM (top of the series)
# [7] = reduced SW480 viability measured with CellTiter-Glo, NPC library, primary (AID 1117343;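 active = compounds that lower viability of the colon cancer cells in the luminescence readout, with no numeric limit stated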); conditions: CellTiter-Glo luminescence; at 20 µM (top of the series) unless noted
# [8] = NPC library primary testing for decreased DLD-1 cell viability via CellTiter-Glo (AID 1117346;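 active = compounds that lower survival of DLD-1 colon cancer cells in the luminescence readout, no cutoff given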); conditions: DLD-1 viability, CellTiter-Glo luminescence; at 20 µM (top of the series)
# [9] = tested on: Aerobactin synthetase IucA (Klebsiella pneumoniae); experiment: inhibition of K. pneumoniae IucA enzyme – biochemical, Tocris library, absorbance (AID 1345561; call rule not given here;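 note: 100% = enzyme without compound and 0% = no enzyme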); conditions: purified IucA enzyme assay, absorbance (OD) read-out; stronger effect = lower value;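 tested at 8 µM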
# [10] = viability loss with induced miR-34 in A549 – imaging, A549 dox-inducible miR-34, nuclei and caspase counts, primary screen (AID 1347080); conditions: A549 miR-34 inducible, Hoechst nuclei count, 48 h
# [11] = galactose survival enhancers in mitochondrial complex I cybrids – cell-based, galactose medium, ATP luminescence, primary screen (AID 1645843;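 active = z-score of at least 1.8 in each of two replicates, scored against plate mean and spread of sample wells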;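 note: positive z means more ATP and so rescue of galactose-driven cybrid death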); conditions: complex I mutant cybrid cells, 72 h, stronger effect = higher value
# [12] = P. berghei load reduction in hepatocytes – cell-based, HepG2, luciferase luminescence, HepG2 viability, primary screen (AID 624349; in the data active = parasite load remaining mostly below about 12%, no sharp cut-off; inactive = mostly above about 10%;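 note: 100% = mean of DMSO negative control wells on the same plate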); conditions: P. berghei liver stage in HepG2, luciferase luminescence, concentration not given here; parasite load remaining: stronger effect = lower value; viability: measured here: HepG2 viability without parasites
# [13] = viability loss in pontine glioma line – cell-based, SU-DIPG-XVII, MIPE5.0, CellTiter-Glo, qHTS, dose response (AID 1347060; cut-off not given, nearly all actives have AC50 up to about 26 µM;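 for AC50: cells exposed to compound for 48 hours before viability readout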); conditions: CellTiter-Glo ATP luminescence
# [14] = viability loss in pontine glioma line – cell-based, SU-DIPG-XIII, MIPE4.0, CellTiter-Glo, qHTS, dose response (AID 1347061; cut-off not given, nearly all actives have AC50 up to about 37 µM;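 note: cells exposed to compound for 48 hours before readout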); conditions: CellTiter-Glo ATP luminescence
# [15] = viability loss in pontine glioma line – cell-based, JHH-DIPG-1, MIPE4.0, CellTiter-Glo, qHTS, dose response (AID 1347062; cut-off not given, nearly all actives have AC50 up to about 27 µM;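 for AC50: cells exposed to compound for two days before readout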); conditions: JHH-DIPG-1 viability, CellTiter-Glo ATP luminescence
# [16] = growth inhibition of DIPG cells – cell-based, MIPE5.0 library, qHTS (AID 1347068; cut-off not given, nearly all actives have IC50 up to about 30 µM); conditions: SU-DIPG-XXV viability
# [17] = MELAS cybrid and Rieske KO viability enhancers – cell-based, MELAS cybrids, Rieske KO mouse fibroblasts, CellTiter-Glo, primary screen (AID 1508586;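 active = mean z-score across replicates of 1.96 or higher in either the MELAS or the Rieske mutant cell line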;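 note: z relative to plate mean and SD of compound and empty wells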); conditions: low glucose
# [18] = stronger effect = lower value, cell number ratio, induced over uninduced
# [19] = measured here: relative caspase fold change +Dox/-Dox
# [20] = measured here: total cells with miR-34 induction, stronger effect = lower value
# [21] = measured here: total cells without miR-34 induction
# [22] = MELAS cybrid survival, CellTiter-Glo 48 h, stronger effect = higher value
# [23] = Rieske KO mouse fibroblast survival, CellTiter-Glo 72 h
smiles,measurement,setting,value
O=S1(=O)c2cccc3cccc(c23)N1CCCN1CCN(c2ccc(F)cc2)CC1,nuclear beta-catenin stimulation,[1]; at 10 µM,1.8% (inactive)
same,nuclear beta-catenin stimulation,"[1]; stimulation, at 2 µM",17.7%
same,insulin secretion stimulation,[2],3.4% (inactive)
same,viability decrease,[3],74.5% (active)
same,tube area decrease,[4],-3% (inactive)
same,GLP1 secretion stimulation,[5],0.3% (inactive)
same,inhibition of viability,[6],104% (active)
same,viability decrease (inhibition),[7],136% (active)
same,viability decrease (inhibition),[8],84.5% (active)
same,remaining activity,[9],92.7% (inactive)
same,fold change,[10]; [18],0.902 (inactive)
same,fold change,[10]; [19],1.69
same,cell count,[10]; [20],7340
same,cell count,[10]; [21],8140
same,z-score,[11],-0.675 (inactive)
CC(C)CC(=O)N[C@H](C(=O)N[C@H](C(=O)N[C@@H](CC(C)C)[C@@H](O)CC(=O)N[C@@H](C)C(=O)N[C@@H](CC(C)C)[C@@H](O)CC(=O)O)C(C)C)C(C)C (Isovaleryl-VV[Sta]A[Sta]-OH),parasite load remaining,[12],101% (inactive)
same,viability,[12],102%
same,nuclear beta-catenin stimulation,[1]; at 10 µM,-1.6% (inactive)
same,nuclear beta-catenin stimulation,"[1]; stimulation, at 2 µM",-0.3%
same,insulin secretion stimulation,[2],4.9% (inactive)
same,viability decrease,[3],-3.4% (inactive)
same,tube area decrease,[4],-25.1% (inactive)
same,GLP1 secretion stimulation,[5],0.5% (inactive)
same,inhibition of viability,[6],4% (inactive)
same,viability decrease (inhibition),[7],-0.3% (inactive)
same,viability decrease (inhibition),[8],13% (active)
same,outcome,[13],inactive
same,outcome,[14],inactive
same,outcome,[15],inactive
same,outcome,[16],inactive
same,fold change,[10]; [18],0.91 (inactive) and 1.02 (inactive)
same,fold change,[10]; [19],1.28 and 1.09
same,cell count,[10]; [20],7720 and 5130
same,cell count,[10]; [21],8480 and 5040
same,z-score,[17]; [22],-1.11 (inactive)
same,z-score,[17]; [23],-0.328
NS(=O)(=O)c1cc(Cl)c(Cl)c(S(N)(=O)=O)c1,parasite load remaining,[12],89.1% (inactive)
same,viability,[12],104%
same,nuclear beta-catenin stimulation,[1]; at 10 µM,-1.4% (inactive)
same,nuclear beta-catenin stimulation,"[1]; stimulation, at 2 µM",0.4%
same,insulin secretion stimulation,[2],3.3% (inactive)
same,viability decrease,[3],1% (inactive)
same,tube area decrease,[4],-7.2% (inactive)
same,GLP1 secretion stimulation,[5],0.3% (inactive)
same,inhibition of viability,[6],6.4% (inactive)
same,viability decrease (inhibition),[7],6.1% (inactive)
same,viability decrease (inhibition),[8],-8.2% (inactive)
same,AC50,[13],26.3 µM (active)
same,outcome,[14],inactive
same,outcome,[15],inactive
same,outcome,[16],inactive
same,fold change,[10]; [18],0.878 (inactive) and 0.937 (inactive)
same,fold change,[10]; [19],1.4 and 0.793
same,cell count,[10]; [20],8460 and 8780
same,cell count,[10]; [21],9640 and 9360
same,z-score,[17]; [22],-0.199 (inactive) and -0.0719 (inactive)
same,z-score,[17]; [23],0.943 and -0.845
CCOC(=O)[C@H](CCc1ccccc1)N[C@H]1CS[C@H](c2cccs2)CN(CC(=O)O)C1=O,nuclear beta-catenin stimulation,[1]; at 10 µM,0.9% (inactive)
same,nuclear beta-catenin stimulation,"[1]; stimulation, at 2 µM",-0.9%
same,insulin secretion stimulation,[2],2% (inactive)
same,viability decrease,[3],-8.8% (inactive)
same,tube area decrease,[4],-13.9% (inactive)
same,GLP1 secretion stimulation,[5],4.1% (inactive)
same,inhibition of viability,[6],-4.6% (inactive)
same,viability decrease (inhibition),[7],-29% (inactive)
same,viability decrease (inhibition),[8],2.5% (inactive)
same,outcome,[13],inactive
same,AC50,[14],14.8 µM (active)
same,AC50,[15],0.59 µM (active)
same,outcome,[16],inactive
